hgDAF12 agonist: agonists of H. glycines DAF-12 nuclear receptor; 370,000 tested, 1.8% active; HEK293 GAL4-hgDAF12 UAS-luciferase reporter, agonist luminescence; normalized to butyrate control; activation, % at 6.8 µM;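 active means activation above a cutoff set at the mean of all screened compounds plus 3 SD, cut at about 10% in these data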;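 further: 0% = DMSO wells and 100% = sodium butyrate wells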
DAX1 StAR inh: blocks DAX1 repression of SF-1 activated StAR promoter. HEK293T StAR-luciferase reporter, SF-1/DAX-1 repression relief. inhibition, % at 6.8 µM. 370,000 tested, 1.1% active. AID 652010;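 active means inhibition above the mean over all tested compounds plus 3 SD, cut at about 3.6% in these data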;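 further: 0% = DAX-1 cells with DMSO and 100% = cells lacking DAX-1 with DMSO; higher inhibition means more luminescence from relief of DAX-1 repression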
esBAF inh: blocks esBAF chromatin remodeling in mouse ES cells | reporter increase, % at 12.5 µM | 350,000 tested, 2% active | AID 602393 | Bmi1-luciferase knock-in reporter, 24 h; 100% = twice the neutral-well signal; in the data active means activation above about 40%; inconclusive means no clear call, values can overlap the other calls;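 further: 0% = median of the plate's neutral control wells and 100% = double that signal; a rise in the Bmi1 reporter signal indicates esBAF inhibition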
Wnt bcat act: activators of Wnt/beta-catenin signaling; Wnt/beta-catenin reporter cell assay, activator, plate reader; activation, % at 9.35 µM; 300,000 tested, 1.2% active; AID 743398; in the data active means activation above about 30%, passing the limit was not always enough; inconclusive means no clear call, values can overlap the other calls;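 further: 0% = neutral control wells and 100% = positive control wells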
hcDAF12 agonist: activators of H. contortus DAF-12 nuclear receptor | HEK293 hcDAF-12 lit1-tk-luc reporter, luminescence; 0% DMSO, 100% Δ7-dafachronic acid | activation, % at 6.8 µM | 370,000 tested, 1.4% active | AID 652067;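 active means activation above the mean of all tested compounds plus 3 SD, cut at about 5.5% in these data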;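 further: 100% = response to 3 µM Δ7-dafachronic acid high control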
ssDAF-12 act: activators of S. stercoralis DAF-12 nuclear receptor | HEK293 ssDAF-12/GRIP1 lit1-tk-luc reporter, luminescence; % of 3 µM dafachronic acid response | 370,000 tested, 1% active | activation, % at 6.8 µM;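 active means activation above the mean over all tested compounds plus 3 SD, cut at about 0.9% in these data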;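 further: 0% = DMSO-only wells and 100% = 3 µM delta7-dafachronic acid wells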
hgDAF12 ag: confirmation of H. glycines DAF-12 agonists; shares compounds with hgDAF12 agonist; HEK293 GAL4-hgDAF12 luciferase reporter, agonist mode; percent of butyrate response; activation, % at 6.8 µM; 3,300 tested, 80% active; AID 743050;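 active means mean activation over triplicate wells above the hit cutoff derived from the earlier primary screen, cut at about 11% in these data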;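 further: 0% = DMSO low control and 100% = 2 mM sodium butyrate high control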
LXRb DAF12 ctr: counter-screen for DAF-12 agonists: agonists of human LXR-beta | shares compounds with hgDAF12 agonist | HEK293 Gal4-LXR luciferase reporter, 24 h | activation, % at 6.8 µM | 3,300 tested, under 10 active | AID 743051;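 active means mean activation of the triplicate above a set limit carried over from the primary screen, none filed active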
Target sequence (P55055 whole entry, looked up, the tested form may be a part): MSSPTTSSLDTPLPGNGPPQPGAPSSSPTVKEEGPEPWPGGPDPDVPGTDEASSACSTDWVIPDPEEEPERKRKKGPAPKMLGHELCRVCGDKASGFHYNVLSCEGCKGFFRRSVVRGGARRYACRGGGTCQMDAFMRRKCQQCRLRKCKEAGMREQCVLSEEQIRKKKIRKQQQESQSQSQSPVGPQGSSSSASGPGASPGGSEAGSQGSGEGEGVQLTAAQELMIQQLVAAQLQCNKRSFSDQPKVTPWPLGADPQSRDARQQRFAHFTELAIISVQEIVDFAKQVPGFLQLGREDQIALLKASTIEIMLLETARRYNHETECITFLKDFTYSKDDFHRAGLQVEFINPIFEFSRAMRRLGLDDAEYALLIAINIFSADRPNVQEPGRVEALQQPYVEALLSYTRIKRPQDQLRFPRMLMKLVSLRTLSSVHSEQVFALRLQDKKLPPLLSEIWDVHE
* hit, by the source's call; ? = inconclusive; nt = no result shown. Only some compounds are listed: those with a hit (about 4.2% of all), similar ones and a draw of the others.

SMILES	hgDAF12 agonist	DAX1 StAR inh	esBAF inh	Wnt bcat act	hcDAF12 agonist	ssDAF-12 act	hgDAF12 ag	LXRb DAF12 ctr
COc1ccccc1N1CCN(c2cc(N3CCCC3)nc(C)n2)CC1	-3	0	1	nt	-1	-2	nt	nt
C/C(=N\O)c1ccc(N2C(=O)C3CC=C(Cl)CC3C2=O)cc1 (stereo unspecified)	14*	4	73*	59*	4	0	15*	1
Cn1cnc(S(=O)(=O)N[C@H]2C=C[C@H](CC(=O)NCC3CCCCC3)O[C@H]2CO)c1	nt	nt	0	nt	nt	nt	nt	nt
O=C(c1cccnc1)N1C[C@H]2[C@@H](c3ccccc31)[C@@H](CO)N2C(=O)Nc1cccc(F)c1	nt	nt	2	nt	nt	nt	nt	nt
C[C@@H]1CN([C@H](C)CO)C(=O)Cc2cc(NS(=O)(=O)c3ccc(F)cc3)ccc2O[C@H]1CN(C)Cc1ccc2c(c1)OCO2	nt	nt	6	nt	nt	nt	nt	nt
O=C(NC(=S)Nc1ccccc1O)c1ccc(Cl)cc1Cl	14*	1	35	3	6.5*	1	9	0
CCOC(=O)c1sc(NC(=O)c2sccc2C)cc1C	17*	2	5	59*	6.4*	1.2*	17*	1
Cn1nc(-c2ccc(S(N)(=O)=O)s2)cc1C(F)(F)F	2	0	-12	0	0	-2	nt	nt
O=C(NCCc1ccccc1)c1ccc2nc(N3CCOCC3)sc2c1	14*	1	26	7	-2	-1	0	0
C[C@H](CO)N1C[C@H](C)[C@@H](CN(C)Cc2ccccc2)Oc2ccc(NC(=O)CCCCCC(=O)Nc3ccccc3N)cc2C1=O	16*	2	-11	6	3	-1	9	0
O=C(Nc1ccc(N2CCCCCC2)cc1)c1ccccc1Cl	17*	1	31	-1	1	1	19*	1
O=C(/C=C/c1ccccc1[N+](=O)[O-])Nc1ccccc1	18*	4.0*	nt	nt	6	0	16*	1
CNC[C@@H]1Oc2ccc(NS(=O)(=O)c3c(C)noc3C)cc2C(=O)N([C@H](C)CO)C[C@H]1C	nt	nt	-5	nt	nt	nt	nt	nt
C[C@@H]1CN([C@@H](C)CO)C(=O)c2cc(NC(=O)CCC(F)(F)F)ccc2O[C@@H]1CN(C)Cc1ccc(Oc2ccccc2)cc1	nt	nt	-2	nt	nt	nt	nt	nt
CN(C)c1ccc(C(=O)OCC(=O)c2ccc[nH]2)cc1	15*	0	72*	9	4	0	15*	0
O=C(c1ccco1)N1CCc2ccccc21	14*	3	nt	-1	3	-1	8	0
O=C(N[C@H]1CC[C@@H](CC(=O)N2CCN(c3ccccc3)CC2)O[C@@H]1CO)c1ccccc1	nt	nt	-2	nt	nt	nt	nt	nt
O=c1ccc2cc3ccoc3cc2o1	-2	0	-9	-1	1	-1	nt	nt
Cc1nc2cc(NC(=O)c3ccc(Cl)cc3)ccc2n1C	13*	2	-38	17	4	0	16*	1
Cc1ccc(NC(=O)c2ccc3nsnc3c2)c(Cl)c1	14*	2	-28	1	5.8*	1.1*	15*	1
COc1ccc(OCc2cccc(C(=O)NN)c2)cc1	18*	3.9*	-24	3	2	-1	21*	1
C[C@H](CO)N1C[C@H](C)[C@H](CN(C)C(=O)C2CCC2)Oc2ncc(C#Cc3ccccc3F)cc2C1=O	nt	nt	-1	nt	nt	nt	nt	nt
Clc1ncnc2c1oc1ccccc12	19*	2	52*	67*	6.2*	1.6*	16*	1
O=C(Nc1ccc(-c2nc3cccnc3s2)cc1)c1ccc(Cl)nc1	4	1	19	8	0	-1	nt	nt
Cc1noc(C)c1NC(=O)N(C)C[C@H]1Oc2ncc(C#CC(C)C)cc2C(=O)N([C@@H](C)CO)C[C@@H]1C	nt	nt	6	nt	nt	nt	nt	nt
Cc1nc(Nc2ncc(C(=O)Nc3c(C)cccc3Cl)s2)cc(N2CCN(CCO)CC2)n1	15*	4.4*	nt	nt	-7	-2	5	0
C[C@@H]1CN([C@H](C)CO)C(=O)c2cc(-c3ccccc3)cnc2O[C@@H]1CN(C)CC1CC1	nt	nt	-1	nt	nt	nt	nt	nt
Cc1ccc(S(=O)(=O)Nc2ccc3c(c2)CC(=O)N([C@H](C)CO)C[C@H](C)[C@H](CN(C)C(=O)Nc2ccc(F)cc2)O3)cc1	nt	nt	3	nt	nt	nt	nt	nt
